Source: PubChem BioAssay (EPA / NIEHS)
Calls of active or inactive are those of the source. How the source made its calls: active means hit-call score of the fitted dose curve at least 0.9, where 1 is the maximum; inactive means score below 0.9.

Columns and labels:
[1] = read-out: Vascular endothelial growth factor receptor 2 (Homo sapiens) (UniProt P35968); assay: BSK_4H_VEGFRII: BioMAP Diversity Plus: 4H Assay for Vascular endothelial growth factor receptor 2 (VEGFR2) Biomarker Activity (AID 2283031); conditions: primary human endothelial cells (HUVEC); actives raise or lower the signal
Procedure, shortened: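 Measured by ELISA after 24 h of compound treatment: VEGFR2 on primary human umbilical vein endothelial cells, fitted in both directions relative to DMSO. Parallel cultures received SRB staining (560 nm) for overt cytotoxicity.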

[2] = read-out: Human Leukocyte Antigen - DR isotype (HLADR), HLA-DRA (gene 3122); assay: BSK_BE3C_HLADR: BioMAP Diversity Plus: BE3C Assay for Human Leukocyte Antigen - DR isotype (HLADR) Biomarker Activity (AID 2283032); conditions: primary human bronchial epithelial cells; actives raise or lower the signal
Procedure, shortened: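 ELISA read-out of HLA-DR on human lung bronchial epithelial primary cells, measured 24 h post-dosing. Both increases and decreases were scored relative to DMSO vehicle.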

[3] = read-out: Vascular cell adhesion molecule 1 (VCAM1), VCAM1 (gene 7412); assay: BSK_4H_VCAM1: BioMAP Diversity Plus: 4H Assay for Vascular cell adhesion molecule 1 (VCAM1) Biomarker Activity (AID 2283033); conditions: primary human endothelial cells (HUVEC); actives raise or lower the signal
Procedure, shortened: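 ELISA read-out of VCAM-1 on human umbilical vein endothelium 24 hours after chemical dosing; gain or loss of signal was fitted relative to DMSO, with sulforhodamine B staining of parallel cultures flagging overt cytotoxicity.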

[4] = read-out: Interferon-gamma inducible Protein 10 (IP10), CXCL10 (gene 3627); assay: BSK_BE3C_IP10: BioMAP Diversity Plus: BE3C Assay for Interferon-gamma inducible Protein 10 (IP10) Biomarker Activity (AID 2283034); conditions: primary human bronchial epithelial cells; actives raise or lower the signal
Procedure, shortened: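 Chemical is dosed onto human lung bronchial epithelial primary cells, cultures are incubated 24 h, and IP-10 is then quantified by ELISA. Gain or loss of signal is fitted in both directions relative to DMSO.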

[5] = read-out: Monokine induced gamma interferon (MIG), CXCL9 (gene 4283); assay: BSK_BE3C_MIG: BioMAP Diversity Plus: BE3C Assay for Monokine induced gamma interferon (MIG) Biomarker Activity (AID 2283035); conditions: primary human bronchial epithelial cells; actives raise or lower the signal
Procedure, shortened: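 ELISA read-out of MIG in human lung bronchial epithelial primary cultures, 24 h post-dosing. Bidirectional curve fit vs DMSO baseline.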

[6] = read-out: Transforming growth factor beta 1 (TGFb1), TGFB1 (gene 7040); assay: BSK_BE3C_TGFb1: BioMAP Diversity Plus: BE3C Assay for Transforming growth factor beta 1 (TGFb1) Biomarker Activity (AID 2283036); conditions: primary human bronchial epithelial cells; actives raise or lower the signal
Procedure, shortened: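 Primary human lung bronchial epithelial cells; compound exposure 24 h; TGF-b1 by ELISA; bidirectional fit, DMSO baseline. Parallel SRB total-protein staining for cytotoxicity.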

[7] = read-out: Plasminogen activator inhibitor-1 (PAI1), SERPINE1 (gene 5054); assay: BSK_BE3C_PAI1: BioMAP Diversity Plus: BE3C Assay for Plasminogen activator inhibitor-1 (PAI1) Biomarker Activity (AID 2283037); conditions: primary human bronchial epithelial cells; actives raise or lower the signal
Procedure, shortened: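 Primary human lung bronchial epithelial cells; chemical dosing; 24 h; PAI-1 measured by ELISA; bidirectional fit referenced to DMSO as negative control.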

[8] = read-out: Urokinase-type plasminogen activator receptor (uPAR), PLAUR (gene 5329); assay: BSK_BE3C_uPAR: BioMAP Diversity Plus: BE3C Assay for Urokinase-type plasminogen activator receptor (uPAR) Biomarker Activity (AID 2283039); conditions: primary human bronchial epithelial cells; actives raise or lower the signal
Procedure, shortened: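 Human bronchial epithelial primary cells; chemical exposure 24 h; uPAR by ELISA; bidirectional fit vs DMSO control.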

[9] = read-out: Interleukin-6 (IL6), IL6 (gene 3569); assay: BSK_CASM3C_IL6: BioMAP Diversity Plus: CASM3C Assay for Interleukin-6 (IL6) Biomarker Activity for (AID 2283040); conditions: primary human coronary artery smooth muscle cells; actives raise or lower the signal
[10] = read-out: Tissue plasminogen activator (tPA), PLAT (gene 5327); assay: BSK_BE3C_tPA: BioMAP Diversity Plus: BE3C Assay for Tissue plasminogen activator (tPA) Biomarker Activity (AID 2283041); conditions: primary human bronchial epithelial cells; actives raise or lower the signal
Procedure, shortened: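 Primary human lung bronchial epithelial cultures receive test chemical; after 24 h, tPA is quantified by ELISA, and gain or loss of signal is fitted bidirectionally relative to DMSO baseline.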

[11] = read-out: Interleukin-8 (IL8), CXCL8 (gene 3576); assay: BSK_CASM3C_IL8: BioMAP Diversity Plus: CASM3C Assay for Interleukin-8 (IL8) Biomarker Activity (AID 2283042); conditions: primary human coronary artery smooth muscle cells; actives raise or lower the signal;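 further: IL-8 protein level quantified by ELISA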
[12] = read-out: Human Leukocyte Antigen - DR isotype (HLADR), HLA-DRA (gene 3122); assay: BSK_CASM3C_HLADR: BioMAP Diversity Plus: CASM3C Assay for Human Leukocyte Antigen - DR isotype (HLADR) Biomarker Activity (AID 2283043); conditions: primary human coronary artery smooth muscle cells; actives raise or lower the signal;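 further: cell-surface HLA-DR protein level quantified by ELISA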
[13] = read-out: Macrophage colony-stimulating factor (MCSF), CSF1 (gene 1435); assay: BSK_CASM3C_MCSF: BioMAP Diversity Plus: CASM3C Assay for Macrophage colony-stimulating factor (MCSF) Biomarker Activity (AID 2283044); conditions: primary human coronary artery smooth muscle cells; actives raise or lower the signal;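 further: M-CSF protein amount quantified by ELISA after 24 h exposure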
[14] = read-out: Low-density lipoprotein receptor (LDLR), LDLR (gene 3949); assay: BSK_CASM3C_LDLR: BioMAP Diversity Plus: CASM3C Assay for Low-density lipoprotein receptor (LDLR) Biomarker Activity (AID 2283045); conditions: primary human coronary artery smooth muscle cells; actives raise or lower the signal;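 further: LDLR protein level on the cell surface quantified by ELISA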
[15] = read-out: Monocyte Chemoattractant Protein-1 (MCP1), CCL2 (gene 6347); assay: BSK_CASM3C_MCP1: BioMAP Diversity Plus: CASM3C Assay for Monocyte Chemoattractant Protein-1 (MCP1) Biomarker Activity (AID 2283046); conditions: primary human coronary artery smooth muscle cells; actives raise or lower the signal;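 further: MCP-1 level quantified by ELISA 24 h after dosing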
[16] = BSK_CASM3C_Proliferation: Cell Proliferation Assessment in the BioMAP Diversity Plus: CASM3C Assay (AID 2283047); conditions: primary human coronary artery smooth muscle cells;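 further: sulforhodamine B total protein stain as relative cell number at 560 nm; sub-confluent cells exposed 48 h before staining; fitted both ways against DMSO so gain or loss of cell number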
[17] = read-out: Monokine induced gamma interferon (MIG), CXCL9 (gene 4283); assay: BSK_CASM3C_MIG: BioMAP Diversity Plus: CASM3C Assay for Monokine induced gamma interferon (MIG) Biomarker Activity (AID 2283048); conditions: primary human coronary artery smooth muscle cells; actives raise or lower the signal;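 further: MIG protein level measured by ELISA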
[18] = read-out: serum amyloid A (SAA), SAA1 (gene 6288); assay: BSK_CASM3C_SAA: BioMAP Diversity Plus: CASM3C Assay for serum amyloid A (SAA) Biomarker Activity (AID 2283049); conditions: primary human coronary artery smooth muscle cells; actives raise or lower the signal;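 further: SAA protein level quantified by ELISA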
[19] = BSK_CASM3C_SRB: Viability Assessment in the BioMAP Diversity Plus: CASM3C Assay (AID 2283050); conditions: primary human coronary artery smooth muscle cells;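 further: total protein by SRB staining as cytotoxicity measure in parallel cultures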

Measured: AC50

N#Cc1cc(Br)c(O)c(Br)c1
active: [2] 11.9 µM | [3] 32 µM | [4] 23.5 µM | [7] 12.8 µM
inactive: all other assays above

COP(N)(=O)SC (centres undefined)
active: [2] 5.27 µM
inactive: all other assays above

CCc1nn(C)c(C(=O)NCc2ccc(C(C)(C)C)cc2)c1Cl
active: [2] 18.3 µM | [3] 6.81 µM | [4] 25.7 µM | [5] 29.4 µM | [7] 31.9 µM | [8] 27.3 µM | [10] 20 µM | [16] 14.4 µM
inactive: all other assays above

CCCCNC(=O)n1c(NC(=O)OC)nc2ccccc21
inactive: all assays above

Cc1c(F)c(F)c(COC(=O)C2C(/C=C(\Cl)C(F)(F)F)C2(C)C)c(F)c1F (centres undefined)
inactive: all assays above

CN(C)C(=S)SSC(=S)N(C)C
active: [2] 8.69 µM | [3] 29.3 µM | [4] 10.7 µM | [5] 11.2 µM | [6] 12.9 µM | [7] 27.1 µM | [8] 9.65 µM | [10] 12 µM | [13] 12 µM | [15] 20 µM | [16] 12.6 µM | [17] 14.6 µM
inactive: [1] | [9] | [11] | [12] | [14] | [18] | [19]
